Records with an inconclusive call do not appear. A number with no mark means an inactive call. Calls come from the whole dose curve; as a rule, active = well fitted inhibition curve with a large enough effect; inconclusive = small, poorly fitted or top-dose-only effect; inactive = flat fitted curve, though single readings scatter.
% is set by controls: 0 for no effect and ±100 for the full control effect.

In the first assay the test system is CRL-7250. Briefly: Cytotoxic Profiling of Annotated Libraries Using Quantitative High-Throughput Screening (AID 1296008). Note: nearly all actives have a fitted effect of over 60% in size. The note with it: Five cell lines viability, CellTiter-Glo ATP luminescence, 48-72 h; max response: stronger effect = lower value. Put shortly: (§1)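 Cells exposed to compounds for 48 or 72 hr at 37 degrees Celsius. Viability read as ATP-coupled luminescence with CellTiter-Glo after 10 min at room temperature.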
For the compound `CC(C)c1ccc2c(c1)C(=O)CC1C(C)(C(=O)O)CCCC21C` (stereo not drawn), the max response is -5.24%.
On the same count and under the same terms, to `C=C1CCC2(C(=O)OC3OC(CO)C(O)C(O)C3O)CCC3(C)C(=CCC4C5(C)CCC(OC6OC(CO)C(OC7OC(C)C(O)C(O)C7O)C(OC7OCC(O)C(O)C7O)C6O)C(C)(C)C5CCC43C)C2C1` (stereo not drawn) belongs 4.25%.
On to `C=C1CC2C(C)(CCC(=O)O)C(C(C)(C)O)CCC2(C)C2(C(=O)OC)C(=O)C(C)(O)C(=O)C12C` (stereo not drawn), for which the max response was -12.5%.
Turning to `COc1ccc(-n2c(SCC#N)nc3sc4c(c3c2=O)CCCC4)cc1`, the max response is 1.37%.

Another assay deals with HEK293. The assay is described as above. The note with it: Five cell lines viability, CellTiter-Glo ATP luminescence, 48-72 h; max response: stronger effect = lower value. The procedure, abridged: as §1
`OCC1OC(Oc2cc(O)cc(/C=C/c3ccc(OC4OC(CO)C(O)C(O)C4O)cc3O)c2)C(O)C(O)C1O` (stereo not drawn): the max response is 3.22%.
On the same count and under the same terms, then `C[C@@H]1O[C@@H](O[C@H]2[C@H](O[C@H]3[C@H](O[C@H]4CC[C@@]5(C)C(CC[C@]6(C)C5CC=C5[C@@H]7CC(C)(C)CC(=O)[C@]7(C)CC[C@]56C)[C@@]4(C)CO)O[C@H](C(=O)O)[C@@H](O)[C@@H]3O)O[C@H](CO)[C@H](O)[C@@H]2O)[C@H](O)[C@H](O)[C@H]1O` (stereo partly drawn), with -1.03%; and `CC(O)C/C=C/C=C/C(=O)OC1C=C2COC(=O)C2(O)C2(C)CCCC(C)(C)C12` (stereo not drawn), with -13.6%; and `C[C@@H]1O[C@@H](O[C@H]2[C@H](O)[C@@H](O[C@@H]3O[C@H](CO)[C@H](O)[C@H](O)[C@H]3O)[C@H](O[C@H]3CC[C@@]4(C)C(CC[C@]5(C)C4CC=C4[C@@H]6CC(C)(C)CC[C@]6(C(=O)O[C@@H]6O[C@H](CO)[C@@H](O)[C@H](O)[C@H]6O)CC[C@]45C)C3(C)C)O[C@@H]2C(=O)O)[C@H](O)[C@H](O)[C@H]1O` (stereo partly drawn), with 0.183%.

The values are drawn from PubChem BioAssay (NCATS).
